# Test results from PubChem BioAssay.
# For part of these data: Entries with a potency or affinity are not part of this list. Activity calls are given as the source filed them.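 How the source made its calls, unless noted: active means compound raising the membrane signal above positive-control mean plus 3 SD in both repeats, and a primary screen hit; inactive means the rest.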
# How the values were obtained:
# [1] = tested on: TRPC4 beta (transient receptor potential cation channel C4), mouse; experiment: activators of mouse TRPC4 channel, confirmation, cell-based, Fluo4 calcium, HEK293 TRPC4beta/mu-opioid, duplicates, 10 µM (AID 2426;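 active means fluorescence ratio normalized to control raised more than 50% in primary screen plus both repeat runs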); settings: Fluo4 calcium fluorescence, at 10 µM; active compounds read high
# [2] = tested on: transient receptor potential cation channel C4 beta (TRPC4), mouse; experiment: activators of mouse TRPC4 channel, confirmation, cell-based, second round, Fluo4, HEK293 TRPC4beta/mu-opioid, 1 µM (AID 2461;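 active means primary screen active and over 50% activation in each of two duplicate runs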); settings: Fluo4 calcium fluorescence, at 1 µM; active compounds read high
# [3] = tested on: TRPC4 (transient receptor potential cation channel C4 beta), mouse; experiment: positive allosteric modulators of mouse TRPC4, confirmation, cell-based, second round, Fluo-4, HEK293 TRPC4beta/mu-opioid, 1 µM (AID 2554;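 active means primary screen hit whose fluorescence ratio, in both repeats, exceeds the weak agonist control mean by 3 SD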); settings: DAMGO EC20, Fluo-4 calcium flux, at 1 µM; active compounds read high
# [4] = tested on: TRPC4 beta (transient receptor potential cation channel C4), mouse; experiment: positive allosteric modulators of mouse TRPC4, confirmation, cell-based, Fluo-4, HEK293 TRPC4beta/mu-opioid (AID 2555;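 active means primary screen hit whose calcium fluorescence ratio, in both repeats, exceeds the weak agonist control mean by 3 SD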); settings: DAMGO EC20, Fluo-4 calcium flux, at 10 µM; active compounds read high
# [5] = target: Short transient receptor potential channel 4 (Mus musculus) (UniProt Q9QUQ5); experiment: inhibitors of mouse TRPC4 channel, confirmation, cell-based, Fluo4, HEK293 TRPC4beta/mu-opioid (AID 2636;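 active means calcium signal cut by more than 3 SD below the full-agonist control yet still positive, in both repeats and the earlier primary screen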); settings: DAMGO, Fluo4 calcium flux, at 10 µM; active compounds read high
# [6] = target: Short transient receptor potential channel 4 (Mus musculus) (UniProt Q9QUQ5); experiment: inhibitors of mouse TRPC4 channel, confirmation, cell-based, second round, Fluo4, HEK293 TRPC4beta/mu-opioid, 1 µM (AID 2637;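 active means calcium signal ratio cut to more than 3 SD under the fully stimulated control mean yet still positive, in both repeats and the primary screen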); settings: Fluo4 calcium flux, DAMGO, at 1 µM; active compounds read high
# [7] = target: Short transient receptor potential channel 4 (Mus musculus) (UniProt Q9QUQ5); experiment: mouse TRPC4 channel activators, dose response, cell-based, HEK293 TRPC4/mu-opioid, Fluo-4 calcium (AID 434937;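 active means primary screen activator hit with a dose response curve and TRPC4 channel activation at any tested dose; inactive means no activation, no dose response, or not a primary hit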)
# [8] = target: Short transient receptor potential channel 4 (Mus musculus) (UniProt Q9QUQ5); experiment: TRPC4 positive allosteric modulators, dose response, cell-based, HEK293 TRPC4/mu-opioid, Fluo-4 calcium, EC20 DAMGO (AID 434941;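 active means earlier screen potentiator hit that boosts the TRPC4 ion channel at some dose, with a dose response; inactive means no potentiation, no dose response, or not a prior hit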;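 further: calcium entry triggered by an EC20 dose of DAMGO at the co-expressed mu-opioid receptor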)
# [9] = target: Short transient receptor potential channel 4 (Mus musculus) (UniProt Q9QUQ5); experiment: mouse TRPC4 channel inhibitors, dose response, cell-based, HEK293 TRPC4/mu-opioid, Fluo-4 calcium (AID 434942;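 active means primary screen inhibitor hit that blocks the TRPC4 channel at some tested dose, yielding a dose curve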)
# [10] = target: Short transient receptor potential channel 6 (Mus musculus) (UniProt Q61143); experiment: inhibition of mouse TRPC6 channel, confirmation, selectivity assay for TRPC4 inhibitor project, cell-based, HEK293, membrane potential dye, duplicate (AID 434948;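 active means active in primary screen and both duplicates, each dropping signal beyond three positive-control SD with fluorescence still positive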); settings: HEK293 TRPC6, membrane potential dye fluorescence, at 10 µM, stimulated with maximal-effect acetylcholine; active compounds read high
# [11] = target: Short transient receptor potential channel 6 (Mus musculus) (UniProt Q61143); experiment: activation of mouse TRPC6 channel, confirmation, selectivity assay for TRPC4 activator project, cell-based, HEK293, membrane potential dye, duplicate (AID 434950;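 active means membrane potential signal rise above negative control mean plus 3 SD in both duplicates, also active in the earlier TRPC4 screen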;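 on activation: 0% = buffer only wells and 100% = acetylcholine maximal-effect wells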); settings: HEK293 TRPC6, membrane potential fluorescence, at 10 µM; active compounds read high
# [12] = target: Short transient receptor potential channel 6 (Mus musculus) (UniProt Q61143); experiment: TRPC6 potentiation by TRPC4 potentiator hits, confirmation, selectivity assay for TRPC4 potentiator project, HEK293 cells, membrane potential dye, duplicate (AID 434952); settings: HEK293 TRPC6, membrane potential dye fluorescence, at 10 µM, maximal acetylcholine added after compound; active compounds read high
# [13] = target: Short transient receptor potential channel 4 (Mus musculus) (UniProt Q9QUQ5); experiment: calcium flux activators in TRPC4/5HT1a cells, counter-screen for TRPC4 activator project, cell-based, second counter screen, HEK293 TRPC4/5HT1a, Fluo-4 (AID 434977;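 active means calcium signal rise above buffer-control mean plus 5 SD in both duplicates, and also a hit in the primary screen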); settings: Fluo-4 calcium flux, at 10 µM; active compounds read high
# [14] = calcium flux inhibitors in TRPC4/5HT1a cells, confirmation, counter-screen for TRPC4 inhibitor project, cell-based, second counter screen, HEK293 TRPC4/5HT1a, Fluo-4 (AID 434978;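 active means primary screen active whose calcium signal fell more than 3 SD beyond the full-serotonin control mean in both duplicate plates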;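 further: serotonin given first at submaximal then at maximal dose after compound preincubation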); settings: Fluo-4 calcium flux, at 10 µM, serotonin added to trigger calcium flux; active compounds read high
# [15] = tested on: TRPC4 (mouse), co-expressed with 5HT1a in HEK293; experiment: calcium flux potentiators in TRPC4/5HT1a cells, confirmation, counter-screen for TRPC4 potentiator project, cell-based, second counter screen, HEK293 TRPC4/5HT1a, Fluo-4 (AID 434979;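 active means signal rise over 3 SD above mean of control wells given weak agonist, in both repeats and first screen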); settings: Fluo-4 calcium flux, at 10 µM, serotonin added at its EC20 dose; active compounds read high
# [16] = calcium flux activation in mu-opioid HEK293 cells, confirmation, counter-screen for TRPC4 activator project, cell-based, HEK293 mu-opioid receptor line (AID 449723;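 active means hit in primary screen, with calcium signal over 5 SD above buffer well mean in both duplicates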;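 further: counter screen cells carry the mu-opioid receptor alone and lack TRPC4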); settings: Fluo-4 calcium fluorescence, at 10 µM; active compounds read high
# [17] = calcium flux enhancement in mu-opioid HEK293 cells, confirmation, counter-screen for TRPC4 allosteric potentiator project, cell-based, HEK293 mu-opioid receptor line (AID 449724;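 active means calcium signal rise more than 3 SD above the low-dose agonist control mean, in both duplicate plates and the primary screen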); settings: Fluo-4 calcium flux, at 10 µM, compound added before EC20 DAMGO stimulus; active compounds read high
# Sequence of Short transient receptor potential channel 4 (Mus musculus) (Q9QUQ5 whole entry, looked up): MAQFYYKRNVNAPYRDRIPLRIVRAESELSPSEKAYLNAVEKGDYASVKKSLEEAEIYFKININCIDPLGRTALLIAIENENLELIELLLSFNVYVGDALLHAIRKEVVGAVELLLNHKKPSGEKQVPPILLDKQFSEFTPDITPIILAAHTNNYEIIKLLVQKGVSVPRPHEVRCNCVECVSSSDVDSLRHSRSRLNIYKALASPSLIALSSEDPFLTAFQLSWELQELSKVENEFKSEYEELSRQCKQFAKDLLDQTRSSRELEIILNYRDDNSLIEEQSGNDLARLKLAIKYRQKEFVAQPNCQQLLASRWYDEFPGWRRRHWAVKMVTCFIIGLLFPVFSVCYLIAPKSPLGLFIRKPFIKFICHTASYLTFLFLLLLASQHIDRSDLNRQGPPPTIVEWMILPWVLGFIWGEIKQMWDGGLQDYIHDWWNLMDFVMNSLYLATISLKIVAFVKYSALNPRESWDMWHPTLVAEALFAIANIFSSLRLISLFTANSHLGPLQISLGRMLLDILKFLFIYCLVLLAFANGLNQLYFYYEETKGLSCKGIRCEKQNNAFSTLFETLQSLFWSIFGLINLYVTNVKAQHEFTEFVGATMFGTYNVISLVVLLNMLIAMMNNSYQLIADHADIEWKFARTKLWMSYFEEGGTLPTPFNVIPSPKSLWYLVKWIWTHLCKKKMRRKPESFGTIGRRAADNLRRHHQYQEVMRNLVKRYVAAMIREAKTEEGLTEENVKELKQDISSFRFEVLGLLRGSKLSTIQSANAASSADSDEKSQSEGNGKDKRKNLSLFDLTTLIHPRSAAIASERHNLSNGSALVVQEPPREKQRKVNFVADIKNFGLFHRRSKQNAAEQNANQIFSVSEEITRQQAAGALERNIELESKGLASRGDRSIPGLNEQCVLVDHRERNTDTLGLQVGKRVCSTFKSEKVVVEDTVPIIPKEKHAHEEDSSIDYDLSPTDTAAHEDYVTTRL
# Sequence of Short transient receptor potential channel 6 (Mus musculus) (Q61143 whole entry, looked up): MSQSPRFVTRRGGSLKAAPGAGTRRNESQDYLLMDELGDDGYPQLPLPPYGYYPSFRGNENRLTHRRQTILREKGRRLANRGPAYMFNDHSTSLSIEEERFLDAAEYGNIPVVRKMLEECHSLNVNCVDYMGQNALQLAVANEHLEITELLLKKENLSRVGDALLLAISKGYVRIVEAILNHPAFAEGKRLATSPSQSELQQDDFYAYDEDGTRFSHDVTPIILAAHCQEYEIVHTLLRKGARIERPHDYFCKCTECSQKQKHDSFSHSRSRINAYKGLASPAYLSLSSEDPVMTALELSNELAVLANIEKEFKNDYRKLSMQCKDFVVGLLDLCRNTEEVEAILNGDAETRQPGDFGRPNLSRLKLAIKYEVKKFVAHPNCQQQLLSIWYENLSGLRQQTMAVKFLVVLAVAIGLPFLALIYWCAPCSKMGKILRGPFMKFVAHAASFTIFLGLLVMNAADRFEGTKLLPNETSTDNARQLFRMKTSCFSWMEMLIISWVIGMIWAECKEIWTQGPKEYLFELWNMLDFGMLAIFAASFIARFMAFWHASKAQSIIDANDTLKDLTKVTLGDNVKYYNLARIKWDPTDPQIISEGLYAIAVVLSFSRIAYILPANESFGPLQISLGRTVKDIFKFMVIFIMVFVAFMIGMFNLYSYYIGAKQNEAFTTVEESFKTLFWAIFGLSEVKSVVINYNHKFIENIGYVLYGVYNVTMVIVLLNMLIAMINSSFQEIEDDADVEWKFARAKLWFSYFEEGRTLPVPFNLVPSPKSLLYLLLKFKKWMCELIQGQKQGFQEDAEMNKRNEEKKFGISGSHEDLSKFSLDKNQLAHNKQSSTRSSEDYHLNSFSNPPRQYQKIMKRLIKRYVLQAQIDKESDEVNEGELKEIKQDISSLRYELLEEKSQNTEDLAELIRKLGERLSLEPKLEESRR
smiles,measurement,setting,value
Cc1ccc(C2(CCNC(C)c3cccs3)CCOC(C(C)C)C2)cc1 (stereo not given),outcome,[1],inactive
same,outcome,[2],inactive
same,outcome,[3],inactive
same,outcome,[4],inactive
same,outcome,[5],inactive
same,outcome,[6],inactive
same,outcome,[7],inactive
same,outcome,[8],inactive
same,outcome,[9],inactive
same,outcome,[10],inactive
same,activation,[11],69% (active)
same,outcome,[12],inactive
same,outcome,[13],inactive
same,outcome,[14],inactive
same,outcome,[15],inactive
same,outcome,[16],inactive
same,outcome,[17],inactive
Cc1ccc(S(=O)(=O)N2CCC(C(=O)OCC(=O)N(C)CC(=O)Nc3ccc(F)cc3)CC2)cc1C,outcome,[1],inactive
same,outcome,[2],inactive
same,outcome,[3],inactive
same,outcome,[4],inactive
same,outcome,[5],inactive
same,outcome,[6],inactive
same,outcome,[7],inactive
same,outcome,[8],inactive
same,outcome,[9],inactive
same,outcome,[10],inactive
same,outcome,[11],inactive
same,outcome,[12],inactive
same,outcome,[13],inactive
same,outcome,[14],inactive
same,outcome,[15],inactive
same,outcome,[16],inactive
same,outcome,[17],inactive
CN1CCN(c2ccc(Cl)cc2NC(=O)/C=C/c2cccc(F)c2)CC1,outcome,[1],inactive
same,outcome,[2],inactive
same,potentiation,[3],11% (active)
same,outcome,[4],inactive
same,outcome,[5],inactive
same,outcome,[6],inactive
same,outcome,[7],inactive
same,outcome,[8],inactive
same,outcome,[9],inactive
same,outcome,[10],inactive
same,outcome,[11],inactive
same,outcome,[12],inactive
same,outcome,[13],inactive
same,outcome,[14],inactive
same,potentiation,[15],41.1% (active)
same,outcome,[16],inactive
same,outcome,[17],inactive
COc1ccc(-c2cc(C3CCN(c4cc(Cl)nc(N)n4)CC3)[nH]n2)cc1,outcome,[1],inactive
same,outcome,[2],inactive
same,outcome,[3],inactive
same,potentiation,[4],20% (active)
same,outcome,[5],inactive
same,outcome,[6],inactive
same,outcome,[7],inactive
same,outcome,[8],inactive
same,outcome,[9],inactive
same,outcome,[10],inactive
same,outcome,[11],inactive
same,outcome,[12],inactive
same,outcome,[13],inactive
same,outcome,[14],inactive
same,potentiation,[15],80.5% (active)
same,outcome,[16],inactive
same,outcome,[17],inactive
COc1ccc2c(c1)c1ncn(CCN3CCCC3)c(=O)c1n2C,outcome,[1],inactive
same,outcome,[2],inactive
same,potentiation,[3],13% (active)
same,outcome,[4],inactive
same,outcome,[5],inactive
same,outcome,[6],inactive
same,outcome,[7],inactive
same,outcome,[8],inactive
same,outcome,[9],inactive
same,outcome,[10],inactive
same,outcome,[11],inactive
same,outcome,[12],inactive
same,outcome,[13],inactive
same,outcome,[14],inactive
same,potentiation,[15],12.8% (active)
same,outcome,[16],inactive
same,outcome,[17],inactive
Cc1ccc(CNC(=O)CCC2CCCN(Cc3cc4ccccc4o3)C2)o1 (stereo not given),outcome,[1],inactive
same,outcome,[2],inactive
same,outcome,[3],inactive
same,outcome,[4],inactive
same,outcome,[5],inactive
same,outcome,[6],inactive
same,outcome,[7],inactive
same,outcome,[8],inactive
same,outcome,[9],inactive
same,outcome,[10],inactive
same,outcome,[11],inactive
same,outcome,[12],inactive
same,outcome,[13],inactive
same,outcome,[14],inactive
same,outcome,[15],inactive
same,outcome,[16],inactive
same,outcome,[17],inactive
CCOc1ccc(CN(C)CC(=O)NNC(=O)c2ccc(Cl)cc2)cc1OC,outcome,[1],inactive
same,outcome,[2],inactive
same,potentiation,[3],41% (active)
same,potentiation,[4],22% (active)
same,outcome,[5],inactive
same,outcome,[6],inactive
same,outcome,[7],inactive
same,outcome,[8],inactive
same,outcome,[9],inactive
same,outcome,[10],inactive
same,outcome,[11],inactive
same,outcome,[12],inactive
same,outcome,[13],inactive
same,outcome,[14],inactive
same,potentiation,[15],11% (active)
same,outcome,[16],inactive
same,outcome,[17],inactive
O=C(C[n+]1cc(-c2ccc(Br)cc2)n2c1CCCCC2)c1ccccc1,outcome,[1],inactive
same,outcome,[2],inactive
same,outcome,[3],inactive
same,outcome,[4],inactive
same,outcome,[5],inactive
same,outcome,[6],inactive
same,outcome,[7],inactive
same,outcome,[8],inactive
same,outcome,[9],inactive
same,outcome,[10],inactive
same,outcome,[11],inactive
same,outcome,[12],inactive
same,outcome,[13],inactive
same,outcome,[14],inactive
same,outcome,[15],inactive
same,outcome,[16],inactive
same,outcome,[17],inactive
C#CC[N+]1(CC#Cc2cccc3ccccc23)CCOCC1,outcome,[1],inactive
same,outcome,[2],inactive
same,outcome,[3],inactive
same,potentiation,[4],22% (active)
same,outcome,[5],inactive
same,outcome,[6],inactive
same,outcome,[7],inactive
same,outcome,[8],inactive
same,outcome,[9],inactive
same,outcome,[10],inactive
same,outcome,[11],inactive
same,outcome,[12],inactive
same,outcome,[13],inactive
same,outcome,[14],inactive
same,potentiation,[15],26.3% (active)
same,outcome,[16],inactive
same,outcome,[17],inactive
Cc1ccc(CC(=O)NCC(c2ccco2)N(C)C)cc1C (stereo not given),outcome,[1],inactive
same,outcome,[2],inactive
same,outcome,[3],inactive
same,outcome,[4],inactive
same,outcome,[5],inactive
same,outcome,[6],inactive
same,outcome,[7],inactive
same,outcome,[8],inactive
same,outcome,[9],inactive
same,outcome,[10],inactive
same,outcome,[11],inactive
same,outcome,[12],inactive
same,outcome,[13],inactive
same,outcome,[14],inactive
same,outcome,[15],inactive
same,outcome,[16],inactive
same,outcome,[17],inactive
CC(C)(C)n1nnnc1C(c1ccc(Cl)cc1)N(Cc1cccnc1)Cc1ccco1 (stereo not given),outcome,[1],inactive
same,outcome,[2],inactive
same,outcome,[3],inactive
same,outcome,[4],inactive
same,outcome,[5],inactive
same,outcome,[6],inactive
same,outcome,[7],inactive
same,outcome,[8],inactive
same,outcome,[9],inactive
same,outcome,[10],inactive
same,outcome,[11],inactive
same,outcome,[12],inactive
same,outcome,[13],inactive
same,outcome,[14],inactive
same,outcome,[15],inactive
same,outcome,[16],inactive
same,outcome,[17],inactive
CCOC(=O)C1(CC2CC2)CCN(Cc2cn[nH]c2-c2cccc(F)c2)CC1,outcome,[1],inactive
same,outcome,[2],inactive
same,outcome,[3],inactive
same,outcome,[4],inactive
same,outcome,[5],inactive
same,outcome,[6],inactive
same,outcome,[7],inactive
same,outcome,[8],inactive
same,outcome,[9],inactive
same,outcome,[10],inactive
same,outcome,[11],inactive
same,outcome,[12],inactive
same,outcome,[13],inactive
same,outcome,[14],inactive
same,outcome,[15],inactive
same,outcome,[16],inactive
same,outcome,[17],inactive
O=C1CCSc2ccc(Cl)cc2N1Cc1ccc(Cl)cc1,outcome,[1],inactive
same,outcome,[2],inactive
same,outcome,[3],inactive
same,outcome,[4],inactive
same,outcome,[5],inactive
same,outcome,[6],inactive
same,outcome,[7],inactive
same,outcome,[8],inactive
same,outcome,[9],inactive
same,outcome,[10],inactive
same,outcome,[11],inactive
same,outcome,[12],inactive
same,outcome,[13],inactive
same,outcome,[14],inactive
same,outcome,[15],inactive
same,outcome,[16],inactive
same,outcome,[17],inactive
c1ccc(Nc2ncnc3sc4c(c23)CCC4)cc1,outcome,[1],inactive
same,outcome,[2],inactive
same,outcome,[3],inactive
same,outcome,[4],inactive
same,outcome,[5],inactive
same,outcome,[6],inactive
same,outcome,[7],inactive
same,outcome,[8],inactive
same,outcome,[9],inactive
same,outcome,[10],inactive
same,activation,[11],30% (active)
same,outcome,[12],inactive
same,outcome,[13],inactive
same,outcome,[14],inactive
same,outcome,[15],inactive
same,outcome,[16],inactive
same,outcome,[17],inactive
CC(C)n1c(SCC(=O)N2c3ccccc3Sc3ccccc32)nc2c1c(=O)n(C)c(=O)n2C,outcome,[1],inactive
same,outcome,[2],inactive
same,outcome,[3],inactive
same,outcome,[4],inactive
same,outcome,[5],inactive
same,outcome,[6],inactive
same,outcome,[7],inactive
same,outcome,[8],inactive
same,outcome,[9],inactive
same,outcome,[10],inactive
same,outcome,[11],inactive
same,outcome,[12],inactive
same,outcome,[13],inactive
same,outcome,[14],inactive
same,potentiation,[15],50.7% (active)
same,outcome,[16],inactive
same,outcome,[17],inactive
